Laboratory results from PubChem BioAssay.
Records with an inconclusive call do not appear. Calls of active or inactive are those of the source.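 How the source made its calls, unless noted: active means percent response above a set limit, the screen-wide mean plus 3 SD (cut at about 130% in these data); inactive means the rest.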

Tests used:
[1] = rapamycin-like changes in RPL19A-GFP expression – cell-based, S. cerevisiae, multiplex flow cytometry, primary screen (AID 1862; in the data active means percent of DMSO control GFP below about 86%;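 further: lower values mimic rapamycin by blocking the RPL19A rise seen in DMSO cells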); details: S. cerevisiae RPL19A-GFP strain, flow cytometry fluorescence, 3 h; at 10 µM; stronger effect = lower value
[2] = TOR pathway GLN3 branch reporter MEP2-GFP changes – S. cerevisiae, multiplex flow cytometry, primary screen (AID 1867;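 active means GFP response, as percent of the DMSO control, above the screen-wide mean plus 3 SD, about 139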;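 further: median GFP channel fluorescence of barcode-gated MEP2-GFP cells measured by flow cytometry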); details: S. cerevisiae MEP2-GFP strain, 3 h, at 10 µM, stronger effect = higher value, 100% means same as DMSO wells
[3] = TOR pathway RTG branch CIT2 reporter changes – S. cerevisiae, GFP fusion, multiplex flow cytometry, primary screen (AID 1870);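 further: barcoded CIT2-GFP strain pooled with four other GFP strains with rapamycin as positive control; median GFP fluorescence per well over plate mean of DMSO wells so 100% = DMSO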; details: S. cerevisiae CIT2-GFP expression, 3 h, at 10 µM, stronger effect = higher value
[4] = TOR pathway LAP4-GFP level changes – S. cerevisiae, multiplex flow cytometry, primary screen (AID 1873;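 active means GFP signal, as percent of the solvent control, above the screen mean plus 3 SD, about 149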); details: S. cerevisiae LAP4-GFP expression, 3 h, at 10 µM, stronger effect = higher value
[5] = yeast AGP1-GFP level changes, GLN3 branch – cell-based, multiplex flow cytometry, S. cerevisiae, primary screen (AID 1887;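 active means GFP signal above the screen-wide mean plus 3 SD, that is over about 124.5% of the solvent control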;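 further: AGP1-GFP fusion strain of S. cerevisiae within a five-strain barcoded multiplex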); details: 3 h, at 10 µM, stronger effect = higher value
[6] = reduced mouse 2C T cell binding to pMHC/ICAM-1 vesicles – MLPCN validation set, flow cytometry, LFA-1/ICAM-1 modulator project, pilot screen (AID 2523;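 active means response below a set limit, under 55% cells CD8-positive and vesicle-bound, and CD8 cells' 90th-percentile brightness under 279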;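 on vesicle binding response: mean PE anti-B7-1 fluorescence of CD8+ cells relative to row control; 100% = QL9-loaded vesicles with DMSO vehicle in the same plate row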); details: 2C mouse CD8+ T cells, at 7 µM, stronger effect = lower value; double positive events: measured here: CD8+/vesicle+ event percentage
[7] = target: Integrin beta-1 (Homo sapiens) + Integrin alpha-4 (Homo sapiens) (UniProt P13612+P05556); assay: alpha4beta1 integrin LIBS antibody binding reduction – U937 cells, HUTS-21 mAb, flow cytometry, validation set, VLA-4 allosteric modulator project, pilot screen (AID 2674;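 active means inhibition above 50%, about 3 SD of the validation set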;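 further: antibody binding induced by the VLA-4 ligand LDV present at three times its Kd; 0% = LDV ligand with antibody and no compound and 100% = antibody without LDV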); details: HUTS-21 LIBS mAb binding, at 6.7 µM, stronger effect = higher value, binding induced by LDV ligand
Integrin beta-1 (Homo sapiens) + Integrin alpha-4 (Homo sapiens), sequence (P05556 whole entry, looked up): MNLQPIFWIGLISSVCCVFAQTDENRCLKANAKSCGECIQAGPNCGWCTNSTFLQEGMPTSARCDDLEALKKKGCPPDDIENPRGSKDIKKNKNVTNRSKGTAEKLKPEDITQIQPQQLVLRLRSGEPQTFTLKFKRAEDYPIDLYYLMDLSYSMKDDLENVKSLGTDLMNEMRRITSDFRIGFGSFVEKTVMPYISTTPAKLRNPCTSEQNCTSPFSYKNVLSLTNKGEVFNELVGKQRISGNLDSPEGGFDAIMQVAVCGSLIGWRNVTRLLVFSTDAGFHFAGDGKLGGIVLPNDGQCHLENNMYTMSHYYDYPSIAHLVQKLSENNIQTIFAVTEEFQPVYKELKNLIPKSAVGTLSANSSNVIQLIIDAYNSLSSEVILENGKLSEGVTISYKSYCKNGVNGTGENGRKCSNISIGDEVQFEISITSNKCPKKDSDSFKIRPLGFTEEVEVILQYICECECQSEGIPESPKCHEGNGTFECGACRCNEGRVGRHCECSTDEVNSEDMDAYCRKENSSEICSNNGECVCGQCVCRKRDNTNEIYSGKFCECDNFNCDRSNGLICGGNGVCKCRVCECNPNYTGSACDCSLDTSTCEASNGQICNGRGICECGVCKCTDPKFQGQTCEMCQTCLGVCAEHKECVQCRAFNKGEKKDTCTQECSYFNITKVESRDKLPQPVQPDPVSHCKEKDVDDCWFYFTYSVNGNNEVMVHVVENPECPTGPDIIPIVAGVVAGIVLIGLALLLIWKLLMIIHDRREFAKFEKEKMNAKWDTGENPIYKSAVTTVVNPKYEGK
Integrin beta-1 (Homo sapiens) + Integrin alpha-4 (Homo sapiens), sequence (P13612 whole entry, looked up): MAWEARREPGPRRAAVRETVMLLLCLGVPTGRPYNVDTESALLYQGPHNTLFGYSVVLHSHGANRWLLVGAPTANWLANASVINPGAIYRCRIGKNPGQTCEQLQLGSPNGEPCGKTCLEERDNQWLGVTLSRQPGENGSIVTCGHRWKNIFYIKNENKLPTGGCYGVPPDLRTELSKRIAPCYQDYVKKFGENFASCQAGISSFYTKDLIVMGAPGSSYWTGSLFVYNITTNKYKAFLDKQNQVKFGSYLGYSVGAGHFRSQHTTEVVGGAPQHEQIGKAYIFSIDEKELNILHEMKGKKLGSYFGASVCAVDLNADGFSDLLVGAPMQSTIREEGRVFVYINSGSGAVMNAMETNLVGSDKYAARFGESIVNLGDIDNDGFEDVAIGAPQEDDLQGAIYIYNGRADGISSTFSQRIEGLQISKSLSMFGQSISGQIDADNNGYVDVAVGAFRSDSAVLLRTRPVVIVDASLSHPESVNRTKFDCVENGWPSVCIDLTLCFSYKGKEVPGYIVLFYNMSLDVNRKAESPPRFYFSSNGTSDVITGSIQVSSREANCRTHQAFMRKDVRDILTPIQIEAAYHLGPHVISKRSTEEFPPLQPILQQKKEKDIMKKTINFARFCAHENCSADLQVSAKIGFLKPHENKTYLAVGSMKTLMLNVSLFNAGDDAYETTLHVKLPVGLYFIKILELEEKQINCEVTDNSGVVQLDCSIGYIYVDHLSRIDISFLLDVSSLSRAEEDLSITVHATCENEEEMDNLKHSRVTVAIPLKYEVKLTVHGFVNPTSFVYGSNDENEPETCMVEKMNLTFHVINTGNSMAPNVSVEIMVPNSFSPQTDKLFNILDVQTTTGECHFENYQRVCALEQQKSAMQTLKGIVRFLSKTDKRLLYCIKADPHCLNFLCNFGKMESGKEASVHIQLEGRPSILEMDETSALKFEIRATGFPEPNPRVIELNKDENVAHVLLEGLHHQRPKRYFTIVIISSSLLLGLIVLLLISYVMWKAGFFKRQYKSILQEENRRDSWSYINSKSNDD

[8] = calorie-restriction mimetic ROS inhibitors, yeast – validation compound set, pilot screen (AID 2706;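 active means superoxide response below 65% of plate, a cut near 3 SD across the whole screen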;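 further: yeast exposed to compound for one week at 30 degrees C before staining; 100% = mean of all compound wells on the same plate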); details: S. cerevisiae aging, superoxide DHE fluorescence; at 10 µM; stronger effect = lower value
[9] = target: Beta-adrenergic receptor kinase 1 (Homo sapiens) (UniProt P25098); assay: GRK2 binders displacing RNA aptamer, biochemical, validation, human GRK2, bead flow cytometry (AID 488806;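 active means aptamer binding inhibition above 30%, about 3 SD of noise from non-fluorescent compounds; inactive means inhibition at or below 30%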); details: bead-bound GRK2, FAM-aptamer displacement, at 10 µM, stronger effect = higher value
Beta-adrenergic receptor kinase 1 (Homo sapiens), sequence (P25098 whole entry, looked up): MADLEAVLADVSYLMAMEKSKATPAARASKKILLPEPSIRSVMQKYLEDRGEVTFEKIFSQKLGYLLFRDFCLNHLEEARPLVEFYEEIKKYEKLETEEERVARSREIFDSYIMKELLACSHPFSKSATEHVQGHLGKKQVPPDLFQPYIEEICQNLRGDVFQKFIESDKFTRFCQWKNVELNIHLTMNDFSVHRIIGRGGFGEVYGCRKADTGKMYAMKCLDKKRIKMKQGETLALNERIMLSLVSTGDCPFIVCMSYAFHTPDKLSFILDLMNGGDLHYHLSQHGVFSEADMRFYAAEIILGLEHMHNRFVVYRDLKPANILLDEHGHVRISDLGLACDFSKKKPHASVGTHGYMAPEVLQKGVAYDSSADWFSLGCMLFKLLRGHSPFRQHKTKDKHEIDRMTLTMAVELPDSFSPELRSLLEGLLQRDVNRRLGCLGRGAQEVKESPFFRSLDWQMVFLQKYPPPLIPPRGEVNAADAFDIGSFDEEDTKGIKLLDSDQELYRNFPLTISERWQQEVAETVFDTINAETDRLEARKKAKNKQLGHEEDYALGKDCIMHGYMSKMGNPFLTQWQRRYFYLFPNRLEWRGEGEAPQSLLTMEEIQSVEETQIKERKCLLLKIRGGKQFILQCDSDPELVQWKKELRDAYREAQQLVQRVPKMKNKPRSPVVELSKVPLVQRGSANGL

[10] = target: Beta-2 adrenergic receptor (Homo sapiens) (UniProt P07550); assay: agonist-induced loss of surface beta2AR – cell-based, FAP fluorogen, flow cytometry, validation set, pilot screen (AID 504459;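 active means percent response above 42, roughly 3 SD of non-fluorescent test compounds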;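 further: agonist-driven loss of surface beta2AR via internalization measured by FAP dye flow cytometry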); details: Am2.2-beta2AR cells, at 10 µM, stronger effect = higher value
Beta-2 adrenergic receptor (Homo sapiens), sequence (P07550 whole entry, looked up): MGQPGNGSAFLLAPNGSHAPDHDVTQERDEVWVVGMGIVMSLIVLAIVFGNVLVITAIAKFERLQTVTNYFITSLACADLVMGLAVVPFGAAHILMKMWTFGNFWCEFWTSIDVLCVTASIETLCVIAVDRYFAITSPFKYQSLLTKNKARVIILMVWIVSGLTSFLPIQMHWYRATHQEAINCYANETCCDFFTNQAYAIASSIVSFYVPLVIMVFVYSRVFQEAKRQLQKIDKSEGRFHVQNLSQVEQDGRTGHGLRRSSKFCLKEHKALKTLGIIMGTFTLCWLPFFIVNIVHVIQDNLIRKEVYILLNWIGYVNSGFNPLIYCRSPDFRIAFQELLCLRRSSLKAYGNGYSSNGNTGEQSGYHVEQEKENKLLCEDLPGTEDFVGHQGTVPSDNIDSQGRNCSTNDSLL

[11] = target: AP-2 complex subunit beta (Homo sapiens) (UniProt P63010); assay: beta-arrestin/AP2 interaction blockers – biochemical, validation set, GST-AP2 beads, flow cytometry, pilot screen (AID 504541;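 active means inhibition above 54%, about 3 SD of non-fluorescent compounds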;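 further: AP2 carries R879A mutation and is captured from E. coli lysate; bead-bound FITC arrestin peptide fluorescence measuring arrestin peptide binding to AP2; 0% = DMSO wells and 100% = excess unlabeled arrestin peptide control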); details: FITC arrestin peptide, at 10 µM, stronger effect = higher value, AP2 beta2 appendage fragment, R879A mutant
AP-2 complex subunit beta (Homo sapiens), sequence (P63010 whole entry, looked up, the tested form may be a part, one chain of several): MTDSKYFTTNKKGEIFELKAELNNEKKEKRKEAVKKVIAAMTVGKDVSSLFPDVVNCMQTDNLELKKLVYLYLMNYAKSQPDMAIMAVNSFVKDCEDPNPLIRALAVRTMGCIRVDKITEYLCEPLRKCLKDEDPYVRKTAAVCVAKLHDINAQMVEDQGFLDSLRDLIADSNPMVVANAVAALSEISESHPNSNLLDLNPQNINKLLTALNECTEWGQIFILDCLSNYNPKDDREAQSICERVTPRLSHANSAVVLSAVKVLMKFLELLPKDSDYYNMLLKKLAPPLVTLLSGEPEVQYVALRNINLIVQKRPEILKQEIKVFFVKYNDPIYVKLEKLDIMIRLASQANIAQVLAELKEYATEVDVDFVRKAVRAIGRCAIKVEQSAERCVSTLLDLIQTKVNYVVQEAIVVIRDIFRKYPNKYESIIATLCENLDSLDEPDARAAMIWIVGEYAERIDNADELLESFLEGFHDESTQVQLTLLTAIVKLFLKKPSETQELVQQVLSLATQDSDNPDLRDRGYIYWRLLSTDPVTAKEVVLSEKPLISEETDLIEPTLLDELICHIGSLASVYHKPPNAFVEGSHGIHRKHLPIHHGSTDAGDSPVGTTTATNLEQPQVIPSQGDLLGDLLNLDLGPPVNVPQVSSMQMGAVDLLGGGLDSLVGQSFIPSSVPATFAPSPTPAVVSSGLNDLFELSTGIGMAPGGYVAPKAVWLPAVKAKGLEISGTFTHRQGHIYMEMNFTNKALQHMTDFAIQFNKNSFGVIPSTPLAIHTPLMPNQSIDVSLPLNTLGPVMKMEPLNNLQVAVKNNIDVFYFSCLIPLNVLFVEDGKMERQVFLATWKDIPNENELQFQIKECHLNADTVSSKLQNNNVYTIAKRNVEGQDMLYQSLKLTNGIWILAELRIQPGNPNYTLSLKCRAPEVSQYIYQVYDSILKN

[12] = cytosolic pH regulators acting via V-ATPase – S. cerevisiae, pHLuorin, HTS validation (AID 504600; in the data active means response above about 15%;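 further: plate controls were DMSO for no effect and reference compound for full effect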); details: V-ATPase proton transport, at 10 µM, stronger effect = higher value
[13] = system: anti-desmoglein-3 scFv antibody binding to human DSG3; assay: blockers of pathogenic pemphigus antibody–desmoglein-3 binding – biochemical, validation compound set, bead-based, flow cytometry, pilot screen (AID 588368;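 active means binding below the plate cutoff, the plate median minus 3 SD, with a reading above zero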;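 further: signal is the median channel fluorescence of bead-bound GFP antibody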); details: Protein G beads, DSG3-Fc, scFv-GFP binding, at 10 µM, stronger effect = lower value
[14] = Nile Red efflux blockade in pump-expressing yeast – validation compound set, multiplex, phenotypic, pilot screen (AID 588506;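 active means efflux inhibition above 0.42, the validation set average plus 4 SD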;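 further: Nile Red retained in cells so higher fluorescence means more efflux inhibition; 0 = negative control wells and 1 = enniatin B 25 µM full block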); details: S. cerevisiae pump-expressing triplex, Nile Red efflux flow cytometry; at 10 µM; stronger effect = higher value; the pumps come from Candida albicans
[15] = target: ATP-binding cassette sub-family B member 6 (Homo sapiens) (UniProt Q9NP58); assay: blockers of ABCB6-driven porphyrin uptake – K562-ABCB6 cells, flow cytometry, validation set, pilot screen (AID 588550;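 active means inhibition above the screen-wide mean plus 3 SD, about 51%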;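 further: 0% = DMSO wells and 100% = benzethonium chloride 70 µM positive control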); details: K562-ABCB6 porphyrin accumulation, 1 h, at 10 µM, stronger effect = higher value
ATP-binding cassette sub-family B member 6 (Homo sapiens), sequence (Q9NP58 whole entry, looked up): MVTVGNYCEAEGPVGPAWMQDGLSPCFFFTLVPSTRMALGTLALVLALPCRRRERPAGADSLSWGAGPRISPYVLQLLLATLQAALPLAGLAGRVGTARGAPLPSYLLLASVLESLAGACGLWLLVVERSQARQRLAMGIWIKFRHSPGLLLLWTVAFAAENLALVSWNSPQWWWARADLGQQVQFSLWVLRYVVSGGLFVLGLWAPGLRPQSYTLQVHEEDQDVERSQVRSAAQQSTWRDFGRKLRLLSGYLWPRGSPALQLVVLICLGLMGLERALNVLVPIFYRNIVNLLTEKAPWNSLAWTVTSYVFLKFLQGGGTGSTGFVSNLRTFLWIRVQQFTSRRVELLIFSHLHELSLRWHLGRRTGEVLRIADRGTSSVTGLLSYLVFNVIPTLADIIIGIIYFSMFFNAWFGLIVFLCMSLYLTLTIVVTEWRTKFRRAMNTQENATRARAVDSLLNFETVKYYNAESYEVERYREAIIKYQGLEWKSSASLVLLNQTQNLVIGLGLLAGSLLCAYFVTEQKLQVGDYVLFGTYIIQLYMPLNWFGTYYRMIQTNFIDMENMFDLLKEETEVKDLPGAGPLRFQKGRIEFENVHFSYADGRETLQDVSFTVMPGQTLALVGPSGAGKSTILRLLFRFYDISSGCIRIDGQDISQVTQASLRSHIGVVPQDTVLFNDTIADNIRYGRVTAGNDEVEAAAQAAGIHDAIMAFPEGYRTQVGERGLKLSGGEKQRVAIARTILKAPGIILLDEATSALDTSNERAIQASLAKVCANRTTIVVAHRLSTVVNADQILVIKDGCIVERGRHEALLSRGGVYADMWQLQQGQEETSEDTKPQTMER

[16] = AML differentiation inducers, ER-HoxA9 marrow cells – cell-based, GFP/MAC1 double positive, flow cytometry, validation set, primary screen (AID 588685;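 active means differentiation response of at least 50%, scaled between solvent and reference control, from cells with both markers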;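 further: compound exposure lasts four days before antibody staining and flow analysis; 0% = DMSO wells and 100% = 5 µM fulvestrant positive control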); details: stronger effect = higher value, normalized: vehicle 0, fulvestrant 100

| SMILES | percent of DMSO control GFP [1] | GFP response vs DMSO [2] | percent response of DMSO control [3] | GFP response vs DMSO [4] | GFP response, % of DMSO [5] | double positive events [6] [%] | vesicle binding response [6] | inhibition [7] | superoxide response (% of plate) [8] | aptamer binding inhibition [9] | response [10] | inhibition [11] | response [12] | binding (% of control) [13] | efflux inhibition (fraction of control) [14] | inhibition [15] | differentiation response [16] |
| --- | --- | --- | --- | --- | --- | --- | --- | --- | --- | --- | --- | --- | --- | --- | --- | --- | --- |
| Cc1oc2c(O)c(O)ccc2c(=O)c1-c1ccccc1 | 87.8% (inactive) | 107% (inactive) | 106% (inactive) | 74.3% (inactive) | 90.8% (inactive) | 59.4 | 119% (inactive) | -1.3% (inactive) | 110% (inactive) | 3% (inactive) | -8.83% (inactive) | -5.67% (inactive) | -1.26% (inactive) | 107% (inactive) | 0.45 (active) | 9% (inactive) | -2.46% (inactive) |
| c1ccc(Cn2nnc3cnccc32)cc1 | 104% (inactive) | 101% (inactive) | 104% (inactive) | 106% (inactive) | 107% (inactive) | 57.9 | 67.8% (inactive) | 4.27% (inactive) | 113% (inactive) | 2% (inactive) | 0.22% (inactive) | -12.1% (inactive) | 0.84% (inactive) | 102% (inactive) | 0.33 (inactive) | 9% (inactive) | -10.4% (inactive) |
| O=C(NCc1ccc(N2CCCC2=O)cc1)c1ccc(F)cc1 | 103% (inactive) | 106% (inactive) | 100% (inactive) | 99.5% (inactive) | 116% (inactive) | 62.5 | 211% (inactive) | 17.6% (inactive) | 101% (inactive) | 3% (inactive) | -6.33% (inactive) | 6.32% (inactive) | -1.49% (inactive) | 107% (inactive) | -0.04 (inactive) | 2% (inactive) | 1.91% (inactive) |
| COc1ccc(-c2[nH]ncc2CN(C)C(C)c2ccon2)c(OC)c1 (stereo not given) | 92.4% (inactive) | 137% (inactive) | 106% (inactive) | 78.7% (inactive) | 91% (inactive) | 61.9 | 143% (inactive) | 10.3% (inactive) | 99.7% (inactive) | 2% (inactive) | -3.13% (inactive) | 8% (inactive) | -3.5% (inactive) | 105% (inactive) | 0.01 (inactive) | 11% (inactive) | -4.91% (inactive) |
| O=C(O)/C=C/c1cnc[nH]1 | 104% (inactive) | 108% (inactive) | 106% (inactive) | 101% (inactive) | 112% (inactive) | 59.9 | 93.5% (inactive) | 2.93% (inactive) | 98.6% (inactive) | -2% (inactive) | -4.55% (inactive) | -0.6% (inactive) | -0.43% (inactive) | 103% (inactive) | 0.755 (active) | 10% (inactive) | -13.3% (inactive) |
| COc1ccc2c(c1)C=CC1(O2)N(CCO)c2ccccc2C1(C)C (stereo not given) | 98.2% (inactive) | 111% (inactive) | 104% (inactive) | 124% (inactive) | 117% (inactive) | 62.1 | 212% (inactive) | -55.6% (inactive) | 108% (inactive) | 6% (inactive) | 43.9% (active) | 13.6% (inactive) | 7.05% (inactive) | 99.2% (inactive) | 0.04 (inactive) | -25% (inactive) | -1.05% (inactive) |
| CC(=O)CCc1c(C)c2cccc(C)c2[nH]c1=O | 104% (inactive) | 99.6% (inactive) | 103% (inactive) | 97.4% (inactive) | 98.8% (inactive) | 56.4 | 269% (inactive) | -9.98% (inactive) | 105% (inactive) | 1% (inactive) | -3.42% (inactive) | -3.21% (inactive) | -0.84% (inactive) | 95.5% (inactive) | -0.03 (inactive) | 9% (inactive) | -18.4% (inactive) |
| CCOC(=O)N1CCN(Cc2nc(Cc3cccc(F)c3)no2)CC1 | 102% (inactive) | 105% (inactive) | 100% (inactive) | 99.9% (inactive) | 101% (inactive) | 64.5 | 171% (inactive) | -3.57% (inactive) | 103% (inactive) | 5% (inactive) | 0.58% (inactive) | -8.69% (inactive) | 2.06% (inactive) | 94.8% (inactive) | 0.02 (inactive) | 13% (inactive) | 4.15% (inactive) |
| CCOC(=O)C(=O)N1CCN(c2ccccc2OC)CC1 | 97.9% (inactive) | 112% (inactive) | 98.6% (inactive) | 94.8% (inactive) | 104% (inactive) | 64.7 | 175% (inactive) | -9.13% (inactive) | 98% (inactive) | 3% (inactive) | 3.6% (inactive) | 14.2% (inactive) | -4.83% (inactive) | 102% (inactive) | -0.125 (inactive) | 7% (inactive) | -8.96% (inactive) |
| CCOc1ncnc2c1[nH]c1ccccc12 | 99.7% (inactive) | 98.5% (inactive) | 104% (inactive) | 88% (inactive) | 85.7% (inactive) | 52.2 | 354% (inactive) | -8.62% (inactive) | 101% (inactive) | 4% (inactive) | 14.8% (inactive) | -7.64% (inactive) | 19.2% (active) | 98.9% (inactive) | 0.01 (inactive) | 8% (inactive) | -31.2% (inactive) |
